Test results published in PubChem BioAssay AID2283176 (EPA ToxCast).
Records with an inconclusive call do not appear. Active and inactive are the calls of the source. Rule for the calls: active = hit-call score of the fitted dose curve at least 0.9, where 1 is the maximum; inconclusive = response in the unintended direction; inactive = score below 0.9.

Target: human MAP Kinase-Activated Protein Kinase 5 (MAPKAPK5), MAPKAPK5 (gene 8550) (UniProt Q8IW41)
Experiment: NVS_ENZ_hMAPKAPK5: NovaScreen (NVS) Enzymatic Assay for human MAP Kinase-Activated Protein Kinase 5 (MAPKAPK5)
Experimental: NVS_ENZ_hMAPKAPK5 is a biochemical, single-readout assay that uses extracted gene-proteins in a cell-free assay. Measurements were taken 1 hour after chemical dosing in a 384-well plate.NVS_ENZ_hMAPKAPK5 is one of one assay component(s) measured or calculated from the NVS_ENZ_hMAPKAPK5 assay. It is designed to make measurements of enzyme activity, a form of enzyme reporter, as detected with fluorescence intensity signals by Fluorescence and electrophoretic mobility shift technology.Data from the assay component NVS_ENZ_hMAPKAPK5 was analyzed into 1 assay endpoint. This assay endpoint, NVS_ENZ_hMAPKAPK5, was analyzed in the positive analysis fitting direction relative to DMSO as the negative control and baseline of activity. Using a type of enzyme reporter, loss-of-signal activity can be used to understand changes in the enzymatic activity as they relate to the gene MAPKAPK5. Furthermore, this assay endpoint can be referred to as a primary readout, because this assay […]. To generalize the intended target to other relatable targets, this assay endpoint is annotated to the kinase intended target family, where the subfamily is serine/threonine kinase.
Binding assays used specific radioligands (tritiated, iodinated) with non-radioactive competitive displacement ligands in agonist or antagonist protocols (as indicated) and various reference compounds and inhibitors to titrate specific binding to receptors and transporters. Most enzyme assays (CYPs, kinases, phosphatases, proteases, HDACs) used recombinant protein and specific substrates (fluorescence mostly, some colorimetric and radioactive) and inhibitors, followed by a biochemical separation of substrate and product. All assays for the biochemical HTS were initially run in duplicate at a single concentration (10 uM for CYP450 assays and 25 uM for all others). Assay-chemical combinations meeting a pre-defined threshold (e.g., 30% inhibition and other criteria defined below) were then run in singleton concentration-response format with maximum concentration of 20 uM for CYPs and 50 uM for all others. Each assay was run with positive and negative controls, and concurrent controls on every plate. The follow-up (secondary) screen tested active chemical-pairs in concentration series, as well as a few additional assays not tested in the primary screen, some selected negative inactives, and several cases re-run in the concentration series for confirmatory purposes.

Chain of human MAP Kinase-Activated Protein Kinase 5 (MAPKAPK5), MAPKAPK5 (gene 8550) (Q8IW41 whole entry, looked up): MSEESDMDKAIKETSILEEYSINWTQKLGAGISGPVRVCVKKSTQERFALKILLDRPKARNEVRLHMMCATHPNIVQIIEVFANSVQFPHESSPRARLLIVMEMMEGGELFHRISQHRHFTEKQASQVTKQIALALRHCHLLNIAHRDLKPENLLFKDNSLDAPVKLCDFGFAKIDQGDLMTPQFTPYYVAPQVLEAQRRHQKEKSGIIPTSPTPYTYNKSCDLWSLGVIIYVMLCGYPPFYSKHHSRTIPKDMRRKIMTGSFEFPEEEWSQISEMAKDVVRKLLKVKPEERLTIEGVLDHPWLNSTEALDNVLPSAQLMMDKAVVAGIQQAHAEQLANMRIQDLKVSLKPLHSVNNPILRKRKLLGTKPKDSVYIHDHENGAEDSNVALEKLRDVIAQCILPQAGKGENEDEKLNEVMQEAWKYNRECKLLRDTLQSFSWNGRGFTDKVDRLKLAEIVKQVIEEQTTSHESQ

Row | SMILES | outcome | AC50
1 | S=C1NCCN1 | inactive | –
2 | C=C(C)CN(CC)c1c([N+](=O)[O-])cc(C(F)(F)F)cc1[N+](=O)[O-] | inactive | –
3 | O=S(=O)(O)C(F)(F)C(F)(F)C(F)(F)C(F)(F)C(F)(F)C(F)(F)C(F)(F)C(F)(F)F | – | 44.1 µM (active)
4 | N#Cc1c(Cl)c(Cl)c(Cl)c(C#N)c1Cl | inactive | –
5 | CN(C)[C@@H]1C(=O)C(C(N)=O)=C(O)[C@@]2(O)C(=O)C3=C(O)c4c(O)cccc4[C@@](C)(O)[C@H]3[C@H](O)[C@@H]12 | – | 24.2 µM (active)
6 | O=C(O)C(F)(F)C(F)(F)C(F)(F)C(F)(F)C(F)(F)C(F)(F)C(F)(F)F | inactive | –
7 | CCCC(=NOCC)C1=C(O)CC(CC(C)SCC)CC1=O (stereo not drawn) | inactive | –
8 | CNC(=S)S | inactive | –
